# PubChem BioAssay
# Values joined by “and” are separate entries in the source; they are usually repeats but may differ in a detail not shown here. Identical values can stand only once. Active and inactive are the calls of the source.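 How the source made its calls, unless noted: active means inhibition at or above 50% relative to wild type and mutant plate controls; inactive means inhibition below 50%.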
# Key:
# [1] = inhibitors of TNFa-induced NFkB p65 translocation, primary screen, imaging, HUVEC, MLSMR starter and 10KST1 sets (AID 438;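 active means inhibition above 20% together with a positive visual image hit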;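 further: compound added about 3h40 before a 20 min TNFalpha stimulation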;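 on inhibition: signal is the nuclear over cytoplasmic p65 intensity ratio per well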); settings: HUVEC TNFa-induced p65 nuclear translocation; cell count: measured here: nuclei count (cytotoxicity indicator), at 2.08 µM; inhibition: at 2 µM, stronger effect = higher value, 0% TNFa-plus-vehicle, 100% no-TNFa wells
# [2] = reduction of polyQ htt aggregates in cells – imaging, exon1htt(103Q)mCFP cells, high-content imaging, primary screen (AID 483;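 active means visual image review flags a hit and inhibition of aggregation exceeds 20%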;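 further: compound exposure lasted 3 days before fixation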;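 on nuclei count: percent of the per-plate median nuclei count of sample wells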); settings: exon1htt(103Q)mCFP cell line, aggregate imaging, at 2 µM; inhibition of aggregation: stronger effect = higher value; nuclei count: measured here: cell count, toxicity
# [3] = endothelial E-selectin expression blockers – imaging, HUVEC, immunofluorescence, MLSMR starter and 10KST1 sets, primary screen (AID 487;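 active means visually confirmed hit in the image check and inhibition above 20%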;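 on inhibition: signal is fraction of cell area covered by stained E-selectin grains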;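 on nuclei count: 100% = median nuclei count of all wells on the same plate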); settings: HUVEC TNFalpha-induced E-selectin immunofluorescence imaging, at 2 µM; inhibition: stronger effect = higher value; nuclei count: measured here: cell number, toxicity
# [4] = Primary imaging screen for DUSP6 inhibitors that restore phospho-Erk in transfected HeLa cells, chemical complementation (AID 609;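 active means compounds giving at least 50% inhibition in the cell-based MKP-3 phosphatase rescue imaging test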;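 on inhibition: phospho-Erk level distribution per well compared with pooled transfected vehicle control wells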); settings: HeLa MKP-3 transfected, phospho-Erk imaging KS statistic, at 10 µM, cells stimulated with TPA for 15 min
# [5] = target: Dual specificity protein phosphatase 6 (Homo sapiens) (UniProt Q16828); assay: as above; settings: HeLa MKP-3 transfected, phospho-Erk imaging KS statistic; at 10 µM; stronger effect = higher value; cells stimulated with TPA for 15 min
# [6] = target: Voltage-gated potassium channel subunit beta-2 (Rattus norvegicus) (UniProt P62483); assay: inhibitors of rat Kvbeta2 reductase activity – biochemical, NADPH fluorescence, primary screen (AID 622;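 active means fluorescence slope higher than the sample average by over 3 SD, cut at about -0.22 in these data, passing the limit was not always enough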;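 further: slope of raw intensity against log time taken from 70 to 1610 s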); settings: recombinant KvBeta, 4-cyanobenzaldehyde reduction, at 10 µM, stronger effect = higher value
# [7] = target: Voltage-gated potassium channel subunit beta-2 (Rattus norvegicus) (UniProt P62483); assay: enhancers of rat Kvbeta2 NADPH turnover – biochemical, NADPH fluorescence, primary screen (AID 623;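 active means NADPH fluorescence slope more negative than the mean of all samples by about 3 SD, 99.7% confidence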;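 further: fluorescence intensity change per second fitted from 20 to 320 s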); settings: Recombinant KvBeta, NADPH fluorescence decrease slope, 10 min; at 10 µM; stronger effect = lower value
# [8] = target: Alpha-2C adrenergic receptor (Homo sapiens) (UniProt P18825); assay: compounds altering alpha2C-coupled GIRK flux – cell-based, HEK293 alpha2C/GIRK1/2, thallium flux, primary screen (AID 624;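 active means fluorescence slope after compound addition differing from the mean of all screened samples at 99.7% confidence, in either direction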;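 further: slope of fluorescence ratio to pre-addition baseline per second over 15 to 24 s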); settings: thallium flux BTC fluorescence, at 10 µM, actives lie on both sides
# [9] = inhibitors of larval lipid processing in zebrafish, primary screen, whole organism, PED6 fluorescence, gall bladder and intestine (AID 686;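 active means a full or partial loss of lipid-probe fluorescence in the fish gall bladder, intestine or both, judged by eye; inactive means no fluorescence loss, or compound toxic to the fish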;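 further: larvae 5 to 7 days old with five fish per well; signal comes from phospholipase A2 cleavage of quenched PED6 carried via bile; overnight exposure to compound and PED6 before scoring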); settings: Zebrafish larvae PED6 lipid processing, fluorescence scoring; screened at 20 µM (by protocol)
# [10] = loss of swimming-algae plug formation – whole organism, Chlamydomonas reinhardtii, WT vs cilia-less mutant, absorbance, 96-well, primary screen (AID 463189); settings: Chlamydomonas reinhardtii gravitaxis, OD600 absorbance, 2 days; at 10 µM; stronger effect = higher value;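 further: 0% = wild type cc124 cells in DMSO and 100% = ciliumless bld1 mutant cells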
# [11] = blockers of RIG-like receptor reporter activation – cell-based, Sendai virus stimulus, luciferase, 10K MLSCN set, TLR/RLR signaling modifier project, primary screen (AID 602276;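 active means inhibition at or above 50% at 10 µM; inactive means inhibition below 50%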;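 further: firefly luciferase from ISG56 promoter only with Renilla not read in this screen; 0% = Sendai virus plus DMSO and 100% = medium plus DMSO without virus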); settings: HEK293 RL24 IRF3 luciferase reporter, at 10 µM, stronger effect = higher value
# [12] = TLR3 IRF3 reporter activation blockers – cell-based, poly I:C stimulus, luciferase, 10K MLSCN set, primary screen (AID 602277;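 active means inhibition of the reporter signal at or above 50%; inactive means inhibition below 50%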); settings: HEK293-TLR3 RL24 IRF3 luciferase reporter, at 10 µM, stronger effect = higher value
# [13] = measured here: cell density z-score
# [14] = measured here: nuclear c-Myc green intensity z-score
# [15] = measured here: nuclear pErk red intensity z-score, stronger effect = higher value
# Sequence of Voltage-gated potassium channel subunit beta-2 (Rattus norvegicus) (P62483 whole entry, looked up): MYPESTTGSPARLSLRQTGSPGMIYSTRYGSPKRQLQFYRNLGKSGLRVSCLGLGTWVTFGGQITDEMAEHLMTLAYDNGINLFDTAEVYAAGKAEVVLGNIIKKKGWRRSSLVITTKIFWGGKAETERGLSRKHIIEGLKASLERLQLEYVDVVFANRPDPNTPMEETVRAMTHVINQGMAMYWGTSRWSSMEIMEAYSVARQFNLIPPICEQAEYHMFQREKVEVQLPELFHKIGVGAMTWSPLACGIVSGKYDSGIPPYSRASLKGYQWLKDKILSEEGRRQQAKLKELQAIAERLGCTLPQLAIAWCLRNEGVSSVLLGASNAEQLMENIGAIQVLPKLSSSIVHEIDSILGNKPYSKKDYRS
# Sequence of Alpha-2C adrenergic receptor (Homo sapiens) (P18825 whole entry, looked up): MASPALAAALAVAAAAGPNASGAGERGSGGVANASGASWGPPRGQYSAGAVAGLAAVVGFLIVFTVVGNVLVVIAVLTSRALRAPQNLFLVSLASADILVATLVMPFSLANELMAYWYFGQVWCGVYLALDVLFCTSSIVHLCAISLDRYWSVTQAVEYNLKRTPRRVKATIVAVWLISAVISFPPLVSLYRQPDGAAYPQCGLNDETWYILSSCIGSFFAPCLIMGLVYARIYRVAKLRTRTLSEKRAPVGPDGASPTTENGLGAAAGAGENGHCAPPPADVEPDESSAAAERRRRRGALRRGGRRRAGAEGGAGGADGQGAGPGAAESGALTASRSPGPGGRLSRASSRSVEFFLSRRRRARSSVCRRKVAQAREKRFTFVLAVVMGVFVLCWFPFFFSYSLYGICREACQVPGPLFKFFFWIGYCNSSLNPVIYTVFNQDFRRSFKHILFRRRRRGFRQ
# Sequence of Dual specificity protein phosphatase 6 (Homo sapiens) (Q16828 whole entry, looked up): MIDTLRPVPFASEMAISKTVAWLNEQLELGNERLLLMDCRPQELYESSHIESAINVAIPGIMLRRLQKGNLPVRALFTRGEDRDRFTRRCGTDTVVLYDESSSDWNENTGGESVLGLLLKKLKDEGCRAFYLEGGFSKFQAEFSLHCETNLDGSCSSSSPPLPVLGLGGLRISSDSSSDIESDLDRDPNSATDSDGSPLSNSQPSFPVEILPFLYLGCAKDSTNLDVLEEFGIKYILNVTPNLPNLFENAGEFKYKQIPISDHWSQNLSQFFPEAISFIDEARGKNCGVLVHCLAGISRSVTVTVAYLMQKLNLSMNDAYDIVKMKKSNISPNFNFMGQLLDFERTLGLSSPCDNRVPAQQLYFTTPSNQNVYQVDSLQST
SMILES,cell count [1],inhibition [1],inhibition of aggregation [2],nuclei count [2],inhibition [3],nuclei count [3],"z-score [4, 13]","z-score [4, 14]","z-score [4, 15]",inhibition [5],fluorescence slope [6],NADPH fluorescence slope [7],slope [8],outcome [9],inhibition [10],inhibition [11],inhibition [12]
COc1ccc(C2/C(=C(/O)c3ccccc3)C(=O)C(=O)N2c2ncccn2)cc1OC (stereo not drawn),460,-0.7% (inactive),2.3% (inactive),108%,-7.4% (inactive),151%,-0.394,1.14,-0.858,11.4% (inactive),-0.338 (inactive),-3.2e-05 (inactive),0.00532 (inactive),inactive,-1.92% (inactive),7.62% (inactive),3.83% (inactive)
Cn1c([N+](=O)[O-])cnc1COC(N)=O,663,-2.1% (inactive),6.9% (inactive),97.8%,-73.8% (inactive),138%,0.12,0.491,1.01,1.48% (inactive),-0.492 (inactive),-3.9e-05 (inactive),0.00486 (inactive),inactive,15.2% (inactive),16.7% (inactive),40.5% (inactive)
Cc1cccc(C)c1NC(=O)C1CCCCN1C (stereo not drawn),662,-8.2% (inactive),-22% (inactive),108%,-104% (inactive),139%,1.2,-0.238,0.358,3.45% (inactive),-0.488 (inactive),-4.1e-05 (inactive),0.00459 (inactive),inactive,3.16% (inactive),12.7% (inactive),35.5% (inactive)
CCSC(SCC)[C@H](O)[C@@H](O)[C@H](O)[C@H](O)CO,619,-2.2% (inactive),-0.2% (inactive),107%,-75.4% (inactive),116%,-0.857,-0.361,-0.437,-4.44% (inactive),-0.451 (inactive),1.5e-05 (inactive),0.00559 (inactive),inactive,-8.68% (inactive),10.6% (inactive),28.3% (inactive)
Cc1[nH]nc2c1C(CCc1ccccc1)C(C#N)=C(N)O2 (stereo not drawn),561,-10% (inactive),-13.6% (inactive),111%,-14.6% (inactive),115%,-1.62,-1.48,1.34,-9.7% (inactive),-0.498 (inactive),-3.1e-05 (inactive),0.00364 (inactive),inactive,2.48% (inactive),-8.58% (inactive),2.77% (inactive)
NCc1ccc(S(N)(=O)=O)cc1,705,-2.8% (inactive),26.6% (inactive),107%,-71.2% (inactive),118%,0.933,-0.356,-0.92,21.2% (inactive),-0.453 (inactive),-9.2e-05 (inactive),0.00484 (inactive),inactive,1.96% (inactive),14% (inactive),32.7% (inactive)
CCN(CC)CC#CCOC(=O)C(O)(c1ccccc1)C1CCCCC1 (stereo not drawn),506,-6.6% (inactive),-15.9% (inactive),97.3%,4.9% (inactive),112%,-0.442,-0.591,0.229,5.42% (inactive),-0.492 (inactive),-7.5e-05 (inactive),0.00459 (inactive),inactive,6.66% (inactive) and 16.9% (inactive),9.64% (inactive),30.4% (inactive)
CCN1CCN(c2cc3c(cc2F)c(=O)c(C(=O)O)cn3C2CC2)CC1,605,1.1% (inactive),3.3% (inactive),97.3%,-41.3% (inactive),116%,0.332,0.418,0.882,-5.24% (inactive),-0.498 (inactive),1.7e-06 (inactive),0.0049 (inactive),inactive,-15.2% (inactive),1.29% (inactive),31.6% (inactive)
CCCCC[C@H](O)/C=C/[C@@H]1[C@@H](CCCCCCC(=O)O)[C@@H](O)C[C@H]1O,594,-7.7% (inactive),9% (inactive),106%,-80.7% (inactive),114%,-0.368,0.536,-0.971,7.39% (inactive),-0.458 (inactive),-4e-05 (inactive),0.00481 (inactive),inactive,-6.66% (inactive),11.4% (inactive),33.8% (inactive)
COc1cccc(OC)c1OCCN1CCN(C(=O)c2ccco2)CC1,361,-3.1% (inactive),10.7% (inactive),104%,-24.8% (inactive),102%,0.154,0.0392,-1.87,13.2% (inactive),-0.538 (inactive),-6.4e-05 (inactive),0.00433 (inactive),inactive,-8.27% (inactive),11.8% (inactive),17.9% (inactive)
COc1ccc(C2CC(=O)C(C=NCCN3CCOCC3)=C(O)C2)cc1 (stereo not drawn),379,-8.5% (inactive),0.1% (inactive),106%,-118% (inactive),138%,0.329,0.663,-0.587,-5.62% (inactive),-0.354 (inactive),9.4e-06 (inactive),0.00492 (inactive),inactive,7.09% (inactive),14.9% (inactive),20.5% (inactive)
Cc1ccc2nc(C(F)(F)F)c(C#N)c(N)c2c1,451,-9.7% (inactive),11% (inactive),77.3%,-14.1% (inactive),90.7%,-0.557,-0.479,-0.0348,1.75% (inactive),-0.49 (inactive),-2e-05 (inactive),0.00524 (inactive),inactive,-8.78% (inactive),20% (inactive),-10.8% (inactive)
CCC(NC(C)C)C(O)c1ccc(O)c2[nH]c(=O)ccc12 (stereo not drawn),682,-3% (inactive),-11.3% (inactive),109%,-80% (inactive),142%,0.193,0.138,0.273,13.3% (inactive),-0.49 (inactive),-3.3e-05 (inactive),0.00523 (inactive),inactive,23.9% (inactive),17.4% (inactive),45.8% (inactive)
CCN(CCCc1ccccc1)CCCc1ccccc1,633,-10.9% (inactive),-6.3% (inactive),95.6%,-92.8% (inactive),132%,-0.00243,0.557,-0.117,9.37% (inactive),-0.514 (inactive),-3.6e-06 (inactive),0.00419 (inactive),inactive,128% (active),16.6% (inactive),29.6% (inactive)
COC(=O)CSc1nc2sc3c(c2c(=O)n1C1CCCCC1)CCN(C)C3,390,-4.4% (inactive),-16% (inactive),102%,-127% (inactive),140%,-0.811,-0.963,1.03,-8.59% (inactive),-0.289 (inactive),2e-05 (inactive),0.00385 (inactive),inactive,14.6% (inactive),15.7% (inactive),38.9% (inactive)
CCOC(=O)c1ccc(-n2c(=O)[nH]c3ccccc3c2=O)cc1,443,-3.4% (inactive),7.1% (inactive),80%,-140% (inactive),136%,-0.719,-0.246,0.316,11.4% (inactive),-0.415 (inactive),-5.7e-05 (inactive),0.00476 (inactive),inactive,9.26% (inactive),-16.9% (inactive),-29.3% (inactive)
CO[C@@]1(NC(=O)CSCC#N)C(=O)N2C(C(=O)O)=C(CSc3nnnn3C)CS[C@@H]21,632,-3.9% (inactive),3.8% (inactive),103%,-96.3% (inactive),143%,0.71,-0.314,-0.547,19.2% (inactive),-0.497 (inactive),-7e-05 (inactive),0.00536 (inactive),inactive,5.45% (inactive) and -4.17% (inactive),7.82% (inactive),28.6% (inactive)
COc1ccc2cnn(-c3ccccc3C)c(=O)c2c1OC,613,-6.2% (inactive),1.9% (inactive),116%,-124% (inactive),157%,0.481,0.125,1.16,-6.48% (inactive),-0.372 (inactive),-3.7e-05 (inactive),0.00535 (inactive),inactive,9.21% (inactive),9.25% (inactive),5.14% (inactive)
COc1cc(-c2nn3c(-c4cccnc4)nnc3s2)cc(OC)c1OC,561,-0.7% (inactive),-9.6% (inactive),103%,-152% (inactive),134%,0.586,-0.752,-1.22,15.5% (inactive),-0.41 (inactive),-0.000121 (inactive),0.0074 (inactive),inactive,18.4% (inactive),12.1% (inactive),8.92% (inactive)
